Data reported in PubChem BioAssay (Tox21).
Results filed as inconclusive are left out. Calls of active or inactive are those of the source. Unless noted, calls come from the whole dose curve; as a rule, active = well fitted curve in the direction sought with a large enough effect in the repeat runs; inconclusive = weak or mixed curves; inactive = no such curve, though single readings can be large; an effect the other way counts as inactive or inconclusive.

Key:
[1] = qHTS assay to identify small molecule agonists of the peroxisome proliferator-activated receptor delta (PPARd) signaling pathway - cell viability counter screen (AID 743211); note: nearly all actives have a fitted effect of over 55% in size
How it was run: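 HEK293H PPARd-bla, 3000 cells/well; 5 h preincubation 37C/5% CO2; cpd in DMSO, 17 h 37C; B/G FRET substrate 2 h RT; CellTiter-Glo 30 min RT, luminescence.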

[2] = target: Peroxisome proliferator-activated receptor delta (Homo sapiens) (UniProt Q03181); test: qHTS assay to identify small molecule agonists of the peroxisome proliferator-activated receptor delta (PPARd) signaling pathway (AID 743212; calls by dose curve;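 note: HEK293H cells with PPARd UAS beta-lactamase reporter GeneBLAzer system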)
Peroxisome proliferator-activated receptor delta (Homo sapiens), sequence (Q03181 whole entry, looked up): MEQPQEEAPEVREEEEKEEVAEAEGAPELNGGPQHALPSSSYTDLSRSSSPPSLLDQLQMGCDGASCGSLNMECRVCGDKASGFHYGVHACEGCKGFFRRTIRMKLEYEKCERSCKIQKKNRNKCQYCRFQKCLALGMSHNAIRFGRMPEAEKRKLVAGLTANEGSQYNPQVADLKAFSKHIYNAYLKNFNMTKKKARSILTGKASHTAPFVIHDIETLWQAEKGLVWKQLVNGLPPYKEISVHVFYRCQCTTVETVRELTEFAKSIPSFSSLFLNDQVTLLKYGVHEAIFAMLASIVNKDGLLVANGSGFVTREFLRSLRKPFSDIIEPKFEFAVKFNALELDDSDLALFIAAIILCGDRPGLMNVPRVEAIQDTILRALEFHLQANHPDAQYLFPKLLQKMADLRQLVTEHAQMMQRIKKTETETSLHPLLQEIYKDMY
How it was run: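 Beta-lactamase reporter readout: a ratiometric FRET signal from the LiveBLAzer substrate after 2 h at room temperature. Compound exposure at 37 °C in PPARδ-bla HEK293H cells driven by an upstream activator sequence.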

[3] = qHTS assay to identify small molecule antagonists of the peroxisome proliferator-activated receptor delta (PPARd) signaling pathway - cell viability counter screen (AID 743213); note: nearly all actives have a fitted effect of over 50% in size
How it was run: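 HEK293H cells with the PPARd UAS-bla reporter, co-treated 17 h at 37 C with compounds and L165041 (300 nM final), were lysed with CellTiter-Glo. Luminescence indicated viable cell content.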

[4] = target: Bile acid receptor (Homo sapiens) (UniProt Q96RI1); test: qHTS assay to identify small molecule agonists of the farnesoid-X-receptor (FXR) signaling pathway (AID 743220; active = well fitted activation curve with a large enough effect in the signal ratio in the repeat runs, not every such curve was filed as active; the % refers to the signal ratio)
Bile acid receptor (Homo sapiens), sequence (Q96RI1 whole entry, looked up): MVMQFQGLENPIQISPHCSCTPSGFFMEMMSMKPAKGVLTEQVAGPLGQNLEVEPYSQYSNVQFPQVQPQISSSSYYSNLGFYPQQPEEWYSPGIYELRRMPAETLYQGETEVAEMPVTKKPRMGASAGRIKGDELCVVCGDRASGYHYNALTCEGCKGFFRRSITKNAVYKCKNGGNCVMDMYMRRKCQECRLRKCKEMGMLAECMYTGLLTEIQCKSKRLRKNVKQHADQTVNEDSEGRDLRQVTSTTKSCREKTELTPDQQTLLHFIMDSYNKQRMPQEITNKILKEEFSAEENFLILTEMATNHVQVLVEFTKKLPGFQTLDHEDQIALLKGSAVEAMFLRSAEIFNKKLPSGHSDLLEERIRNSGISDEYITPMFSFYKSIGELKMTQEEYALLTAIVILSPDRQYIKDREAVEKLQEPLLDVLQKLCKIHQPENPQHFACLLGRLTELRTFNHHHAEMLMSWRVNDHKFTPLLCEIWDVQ
How it was run: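 FXR-UAS-bla HEK 293T cells carrying a UAS-driven beta-lactamase reporter were plated for 5 h at 37C/5% CO2, then exposed to DMSO-dissolved Tox21 10K compounds for 16 h at 37C. A LiveBLAzer B/G FRET substrate was loaded for 2 h at room temperature before fluorescence reading.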

[5] = qHTS assay to identify small molecule antagonists of the farnesoid-X-receptor (FXR) signaling pathway - cell viability counter screen (AID 743221; active = well fitted cell-killing curve with a large enough effect in the repeat runs, not every such curve was filed as active; note: nearly all actives have a fitted effect of over 50% in size)
How it was run: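 Luminescence from CellTiter-Glo measures cytotoxicity in GeneBLAzer FXR-UAS-bla HEK 293T cells. Cells were exposed to compounds with 50 uM chenodeoxycholic acid (final) for 16 h at 37 C, in wells also used for the reporter readout.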

[6] = target: Vitamin D3 receptor (Homo sapiens) (UniProt P11473); test: qHTS assay to identify small molecule agonists of the vitamin D receptor (VDR) signaling pathway (AID 743222; calls by dose curve)
Vitamin D3 receptor (Homo sapiens), sequence (P11473 whole entry, looked up): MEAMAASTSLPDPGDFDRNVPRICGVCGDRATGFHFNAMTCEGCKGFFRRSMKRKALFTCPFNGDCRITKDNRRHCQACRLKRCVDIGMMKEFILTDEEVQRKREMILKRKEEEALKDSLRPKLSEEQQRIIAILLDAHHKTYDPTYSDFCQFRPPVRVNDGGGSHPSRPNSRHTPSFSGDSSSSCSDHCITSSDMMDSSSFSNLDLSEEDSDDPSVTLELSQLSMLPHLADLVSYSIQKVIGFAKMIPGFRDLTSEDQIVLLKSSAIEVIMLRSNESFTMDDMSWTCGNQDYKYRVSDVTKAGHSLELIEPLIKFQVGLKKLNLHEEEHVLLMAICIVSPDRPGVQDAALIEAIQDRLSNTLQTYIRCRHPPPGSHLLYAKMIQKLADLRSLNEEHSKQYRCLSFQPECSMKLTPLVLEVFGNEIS
How it was run: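 Agonist mode, beta-lactamase reporter: fluorescence from LiveBLAzer B/G FRET substrate (2 h, room temperature) read after 16 h compound treatment at 37 C of VDR-bla cells, which were pre-incubated 4 h after seeding.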

[7] = target: Vitamin D3 receptor (Homo sapiens) (UniProt P11473); test: qHTS assay to identify small molecule antagonists of the vitamin D receptor (VDR) signaling pathway (AID 743223; active = well fitted inhibition curve with a large enough effect in the signal ratio in the repeat runs, not every such curve was filed as active; the % refers to the signal ratio)
How it was run: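 Antagonist mode uses 1alpha,25-dihydroxyvitamin D3 at 3 nM final as stimulus. VDR-bla cells receive compounds in DMSO, incubate 16 h at 37C, then a beta-lactamase FRET substrate for 2 h at room temperature before fluorescence measurement.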

[8] = target: Peroxisome proliferator-activated receptor delta (Homo sapiens) (UniProt Q03181); test: qHTS assay to identify small molecule antagonists of the peroxisome proliferator-activated receptor delta (PPARd) signaling pathway (AID 743215; active = well fitted inhibition curve with a large enough effect in the signal ratio in the repeat runs, not every such curve was filed as active; the % refers to the signal ratio;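 note: cells stimulated with agonist L165041 at 300 nM final during compound exposure; series mostly up to about 62 µM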)
How it was run: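 Agonist L165041 (300 nM final) added with compound to PPARd-bla HEK293H UAS-bla reporter cells; 17 h incubation at 37 C. Read-out: LiveBLAzer FRET substrate, 2 h at room temperature, fluorescence intensity.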

[9] = qHTS assay to identify small molecule agonists of the farnesoid-X-receptor (FXR) signaling pathway - cell viability counter screen (AID 743218); note: nearly all actives have a fitted effect of over 45% in size
How it was run: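 Viability counter screen in the same wells: CellTiter-Glo luminescence, 30 min room-temperature incubation, measured after the beta-lactamase read. Cells were GeneBLAzer FXR-UAS-bla HEK 293T, compound-treated 16 h at 37C.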

[10] = target: Bile acid receptor (Homo sapiens) (UniProt Q96RI1); test: qHTS assay to identify small molecule antagonists of the farnesoid-X-receptor (FXR) signaling pathway (AID 743217; active = well fitted inhibition curve with a large enough effect in the signal ratio in the repeat runs, not every such curve was filed as active; the % refers to the signal ratio)
How it was run: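 Antagonist mode: chenodeoxycholic acid at 50 uM final stimulates a UAS-driven beta-lactamase reporter in HEK 293T FXR-bla cells during 16 h, 37C compound exposure. Read-out is FRET substrate fluorescence after 2 h at room temperature.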
% is set by controls: 0 for no effect and ±100 for the full control effect.

COc1ccc(-c2cc(C(F)F)nn2-c2ccc(S(N)(=O)=O)cc2)cc1F
inactive: Potency [1] | outcome [2] | Potency [3] | Potency [4] | Potency [5] | outcome [6] | outcome [7]

CCNc1nc(N)nc(Cl)n1
inactive: Potency [1] | outcome [2] | Potency [8] | Potency [9] | Potency [5]

CCCCCCC(CO)CCCC (centres undefined)
inactive: Potency [1] | outcome [2] | Potency [3] | Potency [5] | outcome [6] | outcome [7]

O=C(c1ccccc1)C1CCC1
inactive: Potency [1] | outcome [2] | Potency [3] | Potency [9] | Potency [5] | outcome [6] | outcome [7]

BrC(Br)C(Br)Br
inactive: Potency [1] | outcome [2] | Potency [3] | Potency [9] | Potency [5] | outcome [6] | outcome [7]

O=C1CC[C@@H](C(=O)O)N1
inactive: Potency [1] | outcome [2] | Potency [3] | Potency [9] | outcome [6]

CC(C)C(=O)OCCOc1ccccc1
inactive: Potency [1] | outcome [2] | Potency [8] | Potency [5] | outcome [6] | outcome [7]

c1ccc(CNc2ncnc3c2ncn3C2CCCCO2)cc1 (centres undefined)
inactive: Potency [1] | outcome [2] | Potency [8] | outcome [10] | Potency [4] | Potency [5]

COc1ccc(C2C(=O)c3ccccc3C2=O)cc1
inactive: Potency [1] | outcome [2] | Potency [3] | Potency [9] | Potency [5] | outcome [6] | outcome [7]

COc1cc(C(C)=O)ccc1OCCCN1CCC(c2noc3cc(F)ccc23)CC1
inactive: Potency [1] | outcome [2] | Potency [3] | Potency [9] | outcome [7]

COc1ccc(/C=C/C(=O)c2ccc(OC)cc2OC)cc1
inactive: Potency [1] | outcome [2] | Potency [9] | Potency [4] | outcome [6]

CC(C)(C)CCCCCCOC(=O)c1ccccc1C(=O)OCCCCCCC(C)(C)C
inactive: Potency [1] | outcome [2] | outcome [10] | Potency [9] | Potency [4]

Nc1ccc(S(=O)(=O)NCc2ccccc2)cc1
inactive: Potency [1] | outcome [2] | Potency [8] | outcome [10] | Potency [9] | Potency [4]

N[C@@H](Cc1cc(I)c(O)c(I)c1)C(=O)O
inactive: Potency [1] | outcome [2] | Potency [3] | Potency [9] | Potency [5] | outcome [7]

CCN(CC)CCOC(=O)C(c1ccccc1)c1ccccc1
inactive: Potency [1] | outcome [2] | outcome [10] | Potency [9] | Potency [4] | Potency [5] | outcome [6]

CCCOC(=O)c1c(Cl)c(Cl)c(Cl)c(Cl)c1C(=O)OCCC
inactive: Potency [1] | outcome [2] | Potency [3] | Potency [5] | outcome [6] | outcome [7]

Nc1ccc(F)cc1
inactive: Potency [1] | outcome [2] | Potency [3] | Potency [9] | Potency [5] | outcome [6] | outcome [7]

Cc1ccc(Nc2c(F)cccc2Cl)c(CC(=O)O)c1
inactive: Potency [1] | outcome [2] | outcome [10] | Potency [9] | Potency [4] | Potency [5]

COC(C)(C)OC
inactive: Potency [1] | outcome [2] | outcome [10] | Potency [9] | Potency [4] | Potency [5] | outcome [6] | outcome [7]

Nc1c(Cl)cc(Cl)cc1[N+](=O)[O-]
inactive: Potency [1] | outcome [2] | Potency [3] | Potency [9] | outcome [6]

COc1ccc(C)cc1
inactive: Potency [1] | outcome [2] | Potency [3] | Potency [9] | Potency [5] | outcome [6]

COc1ccc2nc(S(=O)Cc3ncc(C)c(OC)c3C)[nH]c2c1 (centres undefined)
inactive: Potency [1] | outcome [2] | Potency [3] | Potency [9] | outcome [6]

Cc1ccc2c(c1)CCCN2
inactive: Potency [1] | outcome [2] | Potency [8] | Potency [5]

Nc1cccc2c(N)cccc12
inactive: Potency [1] | outcome [2] | outcome [10]

NC(=O)c1ccccc1[N+](=O)[O-]
inactive: Potency [1] | outcome [2] | Potency [3] | Potency [9] | Potency [5]

CC[C@@H](CO)NCCN[C@@H](CC)CO
inactive: Potency [1] | outcome [2] | Potency [9] | Potency [5]

COc1cc(NC(C)CCCN)c2ncccc2c1 (centres undefined)
inactive: Potency [1] | outcome [2] | Potency [8] | Potency [9] | outcome [7]

O=C(c1ccccc1)c1ccc(O)cc1
inactive: Potency [1] | outcome [2] | outcome [10] | Potency [9] | Potency [4] | Potency [5] | outcome [6]

CC1CCc2nccnc21 (centres undefined)
inactive: Potency [1] | outcome [2] | Potency [8] | Potency [9] | Potency [4] | Potency [5] | outcome [6] | outcome [7]

CCC(Cl)CC(Cl)C(Cl)C(Cl)C(Cl)C(C)Cl (centres undefined)
inactive: activity change, negative = cytotoxicity [1] -18.5% [at 13.2 µM] | activation [2] -9.79% [at 13.2 µM] | ratio activity, negative = inhibition [8] -24% [at 13.7 µM] | activity change, negative = cytotoxicity [5] -0.0192% [at 13.2 µM]

O=CNNC=O
inactive: Potency [1] | outcome [2] | Potency [3] | Potency [9] | Potency [5] | outcome [6] | outcome [7]

CC(C)Cc1ccc(CC(=O)O)cc1
inactive: Potency [1] | outcome [2] | outcome [10] | Potency [9] | Potency [4] | Potency [5]

[Cl][Nd]([Cl])[Cl]
inactive: Potency [1] | outcome [2] | Potency [3] | Potency [9] | Potency [5] | outcome [6]

CC(=O)Oc1cccc(O)c1
inactive: Potency [1] | Potency [3] | outcome [10] | Potency [9] | Potency [4] | Potency [5] | outcome [7]
